Laboratory results as given in the supplement of paper PMC12024424.
Structures can show the parent of a compound that is named as a salt.

Test system: Staphylococcus aureus Sa2 (MRSA, cystic fibrosis isolate)
Test: growth reduction vs untreated control (OD550); higher = stronger antibacterial activity
Conditions: 0.1 mM; 24 h
Method: (§1)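 Single-dose screen of the MedChem Express Drug Repurposing Library (0.1 mM, 1% DMSO) against planktonic MRSA S. aureus Sa2 (CF isolate) in TSB in 96-well plates, 37 °C aerobic, 24 h. Assays were run in triplicate and repeated twice.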

Structure (SMILES) | growth reduction [%]
Clc1ccccc1C(c1ccccc1)(c1ccccc1)n1ccnc1 [Clotrimazole] | 100
Cc1ccc(C#Cc2ccc(S(=O)(=O)N[C@H](Cc3c[nH]c4ccccc34)C(=O)O)s2)cc1 | 98.4
COc1cccc2c1C(=O)c1c(O)c3c(c(O)c1C2=O)C[C@@](O)(C(=O)CO)C[C@@H]3O[C@H]1C[C@H](N)[C@H](O)[C@H](C)O1 [Doxorubicin (hydrochloride)] | 96.1
CC(C)c1c(C(=O)Nc2ccccc2)c(-c2ccccc2)c(-c2ccc(F)cc2)n1CC[C@@H](O)C[C@@H](O)CC(=O)O [Atorvastatin (hemicalcium salt)] | 99.7
C[C@@H](OC[C@@]1(c2ccccc2)CC[C@]2(CCC(=O)N2)CN1)c1cc(C(F)(F)F)cc(C(F)(F)F)c1 [Rolapitant] | 100
Clc1ccc(Nc2nnc(Cc3ccncc3)c3ccccc23)cc1 [Vatalanib (dihydrochloride)] | 100
CCOC(=O)[C@H](CCc1ccccc1)N[C@@H](C)C(=O)N1[C@H](C(=O)O)C[C@@H]2CCC[C@@H]21 [Ramipril] | 92.1
COc1cccc(-c2ccc(NC(=O)C3=C(C(=O)O)CCC3)c(F)c2)c1 [Vidofludimus] | 93
CC1(C)CCC(C)(C)c2cc(NC(=O)c3ccc(C(=O)O)cc3)ccc21 [Tamibarotene] | 95.5
OCCN1CCN(CC/C=C2/c3ccccc3Sc3ccc(C(F)(F)F)cc32)CC1 [Flupentixol dihydrochloride] | 100
CCC[C@H](Oc1cc(C)c(-n2cc(C(F)(F)F)cn2)c(C)c1)c1ccc(C(=O)NCCC(=O)O)cc1 | 100
O=C(c1ccc(F)c(F)c1Nc1ccc(I)cc1F)N1CC(O)([C@@H]2CCCCN2)C1 [Cobimetinib] | 100
NCCCC[C@H](NC(=O)[C@@H](NC(=O)[C@H](Cc1c[nH]c2ccccc12)NC(=O)[C@H](CCCCN)NC(=O)[C@H](CCCCN)NC(=O)[C@H](Cc1c[nH]c2ccccc12)NC(=O)[C@H](Cc1c[nH]c2ccccc12)NC(=O)[C@H](CCCCN)NC(=O)[C@@H](N)CCCCN)C(c1ccccc1)c1ccccc1)C(N)=O | 100
NC(=O)N1c2ccccc2C[C@H](O)c2ccccc21 [Eslicarbazepine] | 92.7
CCCCc1oc2ccc(NS(C)(=O)=O)cc2c1C(=O)c1ccc(OCCCN(CCCC)CCCC)cc1 [Dronedarone (Hydrochloride)] | 92.6
Cc1nc2sccn2c(=O)c1CCN1CCC(=C(c2ccc(F)cc2)c2ccc(F)cc2)CC1 [Ritanserin] | 97.5
C#C[C@]1(O)CC[C@H]2[C@@H]3CCc4cc(OC)ccc4[C@H]3CC[C@@]21C [Mestranol] | 92.6
C[C@@H](NCCCc1cccc(C(F)(F)F)c1)c1cccc2ccccc12 [Cinacalcet (hydrochloride)] | 100
O=c1[nH]c(=O)n([C@H]2C[C@H](O)[C@@H](CO)O2)cc1F [Floxuridine] | 100
CC(C)=CCC/C(C)=C/CC/C(C)=C/CSc1ccccc1C(=O)O [Salirasib] | 100
N#Cc1ccc(Oc2ccc3c(c2)COB3O)cc1 [Crisaborole] | 100
NC(N)=NC(=O)c1nc(Cl)c(N2CCCCCC2)nc1N [5-(N,N-Hexamethylene)-amiloride] | 100
Cc1ccc(C(=O)N(CCCN)[C@@H](c2oc3cc(Cl)ccc3c(=O)c2Cc2ccccc2)C(C)C)cc1 | 100
CC(C)(C)OC(=O)N[C@H]1CCCCC/C=C\[C@@H]2C[C@@]2(C(=O)NS(=O)(=O)C2CC2)NC(=O)[C@@H]2C[C@@H](OC(=O)N3Cc4cccc(F)c4C3)CN2C1=O [Danoprevir] | 99.9

Test system: Staphylococcus aureus Sa2 (MRSA, cystic fibrosis isolate)
Test: growth reduction vs untreated control (viable cell count); higher = stronger antibacterial activity; extreme values may be limits of the assay
Conditions: 0.1 mM; 24 h
Method: as §1

Structure (SMILES) | growth reduction [%]
CCCCc1nc(-c2ccc(OCCCN(CC)CC)cc2)cn1-c1ccc(Oc2ccc(Cl)cc2)cc1 [Azeliragon] | 100
CC(C)COc1ccc(CNC(=O)N(Cc2ccc(F)cc2)C2CCN(C)CC2)cc1 [Pimavanserin tartrate] | 100
CCOC(=O)[C@H](CCc1ccccc1)N[C@@H](C)C(=O)N1[C@H](C(=O)O)C[C@@H]2CCC[C@@H]21 [Ramipril] | 92
CCC[C@H](Oc1cc(C)c(-n2cc(C(F)(F)F)cn2)c(C)c1)c1ccc(C(=O)NCCC(=O)O)cc1 | 100
